A short description of experiment [1]: NCI Yeast Anticancer Drug Screen. Data for the rad50 strain (AID 155).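 Note: 0% = growth of vehicle-only cultures of the same strain.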 The following applies: S. cerevisiae rad50 strain growth inhibition, active compounds read high. The procedure, abridged: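 Growth of the mutant yeast was measured after compound exposure and referenced to vehicle-treated cultures.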
Experiment [2] in a line: NCI Yeast Anticancer Drug Screen. Data for the mec2-1 strain (AID 157). The following applies: S. cerevisiae mec2-1 strain, active compounds read high. Summed up: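 Vehicle-treated cultures served as reference for growth inhibition of compound-exposed mec2-1 yeast.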
Experiment [3] in a line: NCI Yeast Anticancer Drug Screen. Data for the sgs1 mgt1 strain (AID 161).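 Note: 0% = growth of cultures given vehicle only.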 The following applies: S. cerevisiae sgs1 mgt1 strain, active compounds read high. The procedure, abridged: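 Test agents were incubated with a DNA-repair-mutant yeast strain. Growth was then read and compared against vehicle-treated controls.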
Experiment [4] can be described thus: NCI Yeast Anticancer Drug Screen. Data for the cln2 rad14 strain (AID 165).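 Note: 0% = growth equal to vehicle treated cultures.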 To be noted: S. cerevisiae cln2 rad14 strain, active compounds read high. Summed up: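 Each compound was tested on cln2 rad14 yeast. Inhibition of growth was calculated against vehicle-exposed controls.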
Experiment [5] is described as follows: NCI Yeast Anticancer Drug Screen. Data for the bub3 strain (AID 167). The following applies: S. cerevisiae bub3 mutant strain, active compounds read high. The procedure, abridged: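 Whole-cell yeast assay. The mutant strain was incubated with compounds, and growth inhibition was determined by comparison with vehicle-treated cells.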
A short description of experiment [6]: NCI Yeast Anticancer Drug Screen. Data for the mlh1 rad18 strain (AID 175). To be noted: S. cerevisiae mlh1 rad18 strain growth inhibition, active compounds read high. The procedure, abridged:
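Vehicle-treated cultures served as the reference for growth inhibition in a yeast strain carrying DNA damage repair alterations exposed to each compound.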

Where [7] appears, read: at 5.0 µM (retest, dose inferred, filed as 0.5).
The mark [8] stands for this setting: at 50.0 µM (retest, dose inferred, filed as 5.0).

About 79,000 compounds went through this panel and 15% of them were active in at least one assay; those are over-represented in the sample as a whole. A number with no mark means an inactive call. Active and inactive are the calls of the source. Cut-off read from the data, not from the text of the source: active = growth inhibition above about 70%; inactive = the rest.

As to `CC1(Cc2ccccc2)CCCC(C=O)C1=O.[Cu+2]` (configuration not stated), the growth inhibition in experiment [1] (setting [7]) was 1%; in experiment [1] (setting [8]) it was 98% (active); in experiment [1] (at 50.0 µM), 66.5%; in experiment [2] (setting [7]) it was 0%; in experiment [2] (setting [8]), 97% (active); in experiment [2] (at 50.0 µM), 31.5%. For the same molecule, the growth inhibition in experiment [3] (setting [7]) is -4%; in experiment [3] (setting [8]) it was 98% (active); in experiment [3] (at 50.0 µM), 94.7% (active); in experiment [4] (setting [7]), 0%; in experiment [4] (setting [8]), 92% (active); in experiment [4] (at 50.0 µM) it was -21.9%. The growth inhibition in experiment [5] (setting [7]) is -3%; in experiment [5] (setting [8]), 96% (active); in experiment [5] (at 50.0 µM), -3.85%; in experiment [6] (setting [7]) it was 0%; in experiment [6] (setting [8]) it was 99% (active); in experiment [6] (at 50.0 µM), 44.9%.

In the case of `O=[N+]([O-])c1ccc(O)c(-c2ccccc2)c1`, the growth inhibition was 3% in experiment [1] (setting [7]); 99% (active) in experiment [1] (setting [8]); 99.3% (active) in experiment [1] (at 50.0 µM); -31% in experiment [2] (setting [7]); 99% (active) in experiment [2] (setting [8]); 99.7% (active) in experiment [2] (at 50.0 µM). Besides, the growth inhibition is 6% in experiment [3] (setting [7]); 99% (active) in experiment [3] (setting [8]); 98.8% (active) in experiment [3] (at 50.0 µM); 6% in experiment [4] (setting [7]); 99% (active) in experiment [4] (setting [8]); 98.7% (active) in experiment [4] (at 50.0 µM). Also, the growth inhibition was -2% in experiment [5] (setting [7]); 98% (active) in experiment [5] (setting [8]); 99.2% (active) in experiment [5] (at 50.0 µM); 5% in experiment [6] (setting [7]); 99% (active) in experiment [6] (setting [8]); 99.2% (active) in experiment [6] (at 50.0 µM).

For the molecule `O=C1c2ccc3c4ccccc4n(Cc4ccccc4)c3c2C(=O)N1c1ccccc1`, the growth inhibition in experiment [1] (setting [7]) was 87% (active); in experiment [1] (setting [8]), 87% (active); in experiment [1] (at 50.0 µM), 92% (active); in experiment [2] (setting [7]), 62%; in experiment [2] (setting [8]), 62%; in experiment [2] (at 50.0 µM) it was 93.4% (active). In addition, the growth inhibition in experiment [3] (setting [7]) was 39%; in experiment [3] (setting [8]) it was 39%; in experiment [3] (at 50.0 µM) it was 92.5% (active); in experiment [4] (setting [7]), 75% (active); in experiment [4] (setting [8]) it was 75% (active); in experiment [4] (at 50.0 µM), 92.2% (active). The growth inhibition in experiment [5] (setting [7]) is 80% (active); in experiment [5] (setting [8]), 80% (active); in experiment [5] (at 50.0 µM) it was 91.5% (active); in experiment [6] (setting [7]) it was 47%; in experiment [6] (setting [8]), 47%; in experiment [6] (at 50.0 µM), 91.3% (active).

`Cc1cccc2nc3nc(Cl)c(Cl)nc3n12`: the growth inhibition in experiment [1] (setting [7]) is 4%; in experiment [1] (setting [8]) it was 76% (active); in experiment [1] (at 50.0 µM), 75.7% (active); in experiment [2] (setting [7]) it was 17%; in experiment [2] (setting [8]) it was 82% (active); in experiment [2] (at 50.0 µM), 50.1%. Also, the growth inhibition in experiment [3] (setting [7]) is 13%; in experiment [3] (setting [8]), 91% (active); in experiment [3] (at 50.0 µM) it was 64.5%; in experiment [4] (setting [7]), 7%; in experiment [4] (setting [8]), 54%; in experiment [4] (at 50.0 µM), 51.5%. Further, the growth inhibition is 8% in experiment [5] (setting [7]); 36% in experiment [5] (setting [8]); 51.4% in experiment [5] (at 50.0 µM); 26% in experiment [6] (setting [7]); 95% (active) in experiment [6] (setting [8]); 90.8% (active) in experiment [6] (at 50.0 µM).

For the origin of these results see PubChem BioAssay (NCI).
